Values joined by “and” are separate entries in the source; they are usually repeats but may differ in a detail not shown here. Equal entries are not always repeated. This is part of a sample that, as a whole, favours compounds with a hit. Of some 83,000 tested, about 20% had one in any assay.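 Step 1: grow cells in 96-well plates. Step 2: add test compound at a single concentration. Step 3: incubate 48 h. Step 4: record percent growth.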 A number with no mark means an inactive call. Active and inactive are the calls of the source. Rule for the calls: active = growth percent below 10; inactive = the rest.
Each compound was assayed on MDA-MB-468 breast (assay: NCI-60 one-dose screen, 48 h (100 = growth as untreated, 0 = no growth, -100 = all killed)). Settings: 10 µM unless noted.

**Q.** CS(=O)(=O)c1ccc(-c2nc3cc(Cl)ccc3n2CC(=O)N/N=C/c2ccc(Cl)cc2)cc1 was tested. Which growth did it give?
**A.** The growth was 96.6%.

**Q.** Which growth does the source give for O=C(/C(=C(\C(=O)c1ccccc1)c1ccccc1)c1ccccc1)c1ccccc1 here?
**A.** The growth was 47.9%.

**Q.** Which growth does the source give for Cc1ccc(Nc2nnc(-c3cc(-c4ccncc4)n(-c4ccccc4)n3)s2)cc1 here?
**A.** Its growth is 48.7%.

**Q.** With O=C(CSc1nnc(-c2ccc(Cl)cc2)n1-c1ccccc1)Nc1ccc(Br)cc1 as the compound, how does the growth read?
**A.** Its growth is 59.1%.

**Q.** For C/C(=N\Nc1ccc([N+](=O)[O-])cn1)c1ccc(N)cc1, which growth is on record?
**A.** Its growth is 99.7%.

**Q.** Which growth does the source give for COc1cccc(-c2nnc(N)o2)c1 here?
**A.** Its growth is 90.3%.

**Q.** CC(C)(C)c1nn(-c2ccccc2)c2c1C(=O)CSC(c1ccccc1Cl)N2 (stereo not given) was tested. Which growth did it give?
**A.** The growth was 19.8%.

**Q.** With CCc1ccccc1NC(=O)c1sc2nc3c(cc2c1N)CCCC3 as the compound, how does the growth read?
**A.** Its growth is 43%.

**Q.** With Cc1ccc(Cl)cc1NC(=O)c1sc2nc3c(cc2c1N)C(=O)CCC3 as the compound, how does the growth read?
**A.** The growth was 8.44% (active).

**Q.** CC(=O)OCC1OC(OC(C)=O)C(OC(C)=O)C(OC(C)=O)C1OC(C)=O (stereo not given) was tested. Which growth did it give?
**A.** Its growth is 95.5% and 108%.

**Q.** How did the growth turn out when Cc1[nH]c(-c2nc3ccccc3[nH]2)c(C)c1C(=O)N1CCc2sccc2C1 was run?
**A.** Its growth is 70.2%.

**Q.** Which growth does the source give for CN1C(=O)/C(=C\c2nc([P+](c3ccccc3)(c3ccccc3)c3ccccc3)c(N3CCOCC3)o2)SC1=S here?
**A.** Its growth is 10.1%.

**Q.** With CN(C)C(=O)c1cc2cnc(Nc3ccc(-c4csc5c(=O)cc(N6CCOCC6)oc45)cc3)nc2n1C1CCCC1 as the compound, how does the growth read?
**A.** Its growth is -5.41% (active).

**Q.** Which growth does the source give for Cn1cc(-c2nnc(N)nc2-c2c[nH]c3ccc(F)cc23)c2cc(F)ccc21 here?
**A.** The growth was -15.1% (active).

**Q.** With Oc1ccc(CSc2nnc(-c3ccc(Cl)cc3)n2-c2ccccc2)c2cccnc12 as the compound, how does the growth read?
**A.** The growth was 14.5%.

**Q.** How did the growth turn out when N#CC1=C(N)Oc2c(ccc3ccccc23)C1c1cccs1 (stereo not given) was run?
**A.** Its growth is 26.5%.

**Q.** Which growth does the source give for CN(C)c1ccc(/C=C/c2ccnc3ccccc23)cc1N here?
**A.** Its growth is 5.88% (active).

**Q.** With CC(=O)c1nn(-c2ccccc2)c(=Nc2ccccc2)cc1C as the compound, how does the growth read?
**A.** The growth was 91.9%.

**Q.** How did the growth turn out when COc1cc2cc(Oc3cccc(NC(=O)Nc4cc(C(F)(F)F)cc(C(F)(F)F)c4)c3)c(C)nc2cc1OC was run?
**A.** The growth was -8.12% (active).

**Q.** CCN1C(=O)N(CC)C2SC(N/N=C/c3ccccc3)=NC21 (stereo not given) was tested. Which growth did it give?
**A.** The growth was 34.4%.

**Q.** Which growth does the source give for CC(C)(C)CC(C)(C)c1ccc(OCCOCC[N+](C)(C)CC(=O)[O-])cc1 here?
**A.** Its growth is 108%.

**Q.** How did the growth turn out when Cc1cc(=O)oc2cc(OCc3nn4c(Nc5nc6ccccc6s5)c(-c5ccccc5)nc4s3)ccc12 was run?
**A.** The growth was 89.9%.

**Q.** CCCNCCC(C)=O was tested. Which growth did it give?
**A.** The growth was 127%.

**Q.** How did the growth turn out when CC(Oc1ccc(C(=O)O)cc1C(F)(F)F)c1ccc(Oc2ccccc2)cn1 (stereo not given) was run?
**A.** Its growth is 97.3%.

**Q.** C=C(C)CCCC(C)CC#N (stereo not given) was tested. Which growth did it give?
**A.** The growth was 93.3%.

**Q.** With CC(C)(C)OC(=O)N1C/C(=C\c2ccoc2)C(=O)/C(=C/c2ccoc2)C1 as the compound, how does the growth read?
**A.** Its growth is 97.3%.

**Q.** Which growth does the source give for BrCCCc1n(Cc2ccc3ccccc3c2)c2ccccc2[n+]1Cc1ccc2ccccc2c1 here?
**A.** The growth was -68% (active).

**Q.** Which growth does the source give for Cc1cc(-c2ccccc2)c(C)n1Cc1ccc(Cl)cc1 here?
**A.** The growth was 27.7%.

**Q.** CCCn1cnc2c(c1=N)C(c1ccc(F)cc1)c1sc3c(F)cccc3c1O2 (stereo not given) was tested. Which growth did it give?
**A.** Its growth is 58.4%.

**Q.** With NC(=O)c1ccc(-c2cccc3c(=O)nc(N4CCOCC4)oc23)cc1 as the compound, how does the growth read?
**A.** The growth was 105%.

**Q.** How did the growth turn out when COC(=O)c1c2c(c(C)[n+]([O-])c1C)C(=O)C=C(NCc1ccc(F)c(F)c1)C2=O was run?
**A.** Its growth is -78.4% (active).

**Q.** How did the growth turn out when S=c1[nH]nc2ccccn12 was run?
**A.** Its growth is 98.2%.

**Q.** CNC(=O)c1cc(-n2ccc3cc(NC(=O)c4ccc(N5CCOCC5)c(C(F)(F)F)c4)ccc32)ccn1 was tested. Which growth did it give?
**A.** Its growth is 71.6%.

**Q.** With O=C(CSc1nc2ccccc2c(=O)n1-c1ccc(S(=O)(=O)Nc2ccc(Cl)nn2)cc1)Nc1ccc(S(=O)(=O)Nc2ccc(Cl)nn2)cc1 as the compound, how does the growth read?
**A.** Its growth is 94.9%.

**Q.** For COC(=O)[C@@H]1[C@H]2C[C@H]3c4[nH]c5cc(OC)ccc5c4CCN3C[C@@H]2C[C@H](OC(=O)/C=C/c2ccnc(OC)c2)[C@H]1OC, which growth is on record?
**A.** The growth was 76.9%.

**Q.** Cc1[nH]c(C(=O)Nc2ccc(C(=O)NCCN)cc2OC(C)C)c(Cl)c1Cl was tested. Which growth did it give?
**A.** Its growth is -43.6% (active).

**Q.** With CC1=C(NCCN2CCCC2)C(=O)c2c(OCc3cccc(Cl)c3)cccc2C1=O as the compound, how does the growth read?
**A.** Its growth is 69.6%.

**Q.** With Cc1ccc(-c2nc(/C=C3/C(=O)Nc4ccc(F)cc43)c3ccccn23)cc1 as the compound, how does the growth read?
**A.** Its growth is 77.3%.

**Q.** Which growth does the source give for Cn1cc(C(=O)NCCC(=N)N)cc1NC(=O)CN=C(N)N here?
**A.** The growth was 96.7%.

**Q.** With NC(N)=Nc1ccc(Oc2cccc(Oc3ccc(Cl)c(C(F)(F)F)c3)c2)cn1 as the compound, how does the growth read?
**A.** The growth was -79.3% (active).
